From PubChem BioAssay
DT40 TDP1 CPT – growth inhibition of DT40 Tdp1-/-;hTDP1 cells with camptothecin (screen for TDP1 inhibitors); 420,000 tested, 12% active; Potency, µM (series often up to 46.2 µM), without a hit: top-dose activity change, negative = growth inhibition, actives largely listed as inhibitors; AID 686979; chicken DT40 Tdp1-/-;hTDP1 cells + 20 nM CPT, ATP luminescence, 48 h; further: potency means the concentration at half of the fitted maximal effect; nearly all actives have a fitted effect of over 55% in size
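Chicken DT40 Tdp1-/- cells stably complemented with human TDP1 were seeded at 400 cells/well in medium containing 20 nM camptothecin, exposed to pin-transferred compounds, and grown at 37 °C for at least 48 hr. Viability was read as ATP luminescence.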
IL1B secr inh – inhibitors of inflammasome signaling (IL-1 beta secretion); THP-1 LPS/ATP IL-1B secretion, AlphaLISA, 16 h; stronger effect = lower value; activity change, % at 57.5 µM; 360,000 tested, 4.7% active; AID 743279; in the data active means activity change below about -50%; inconclusive means mostly about -30% to -49%
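Secreted IL-1B measured by AlphaLISA bead assay after 16 h compound exposure of THP-1 cells; compounds (final up to 57.5 uM) added 1 h before LPS (250 ng/mL) and ATP (1.25 mM) stimulation; lower signal means less secretion.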
HT1080-NT tox – kills 2HG-producing HT-1080-NT fibrosarcoma cells; HT-1080-NT fibrosarcoma viability, CellTiter-Glo ATP luminescence, 48 h; AID 686970; Potency, µM (top dose mostly 46.1 µM), for inactives: top-dose activity, negative = less viability, hits mostly cytotoxic; 360,000 tested, 1.6% active;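 further: NT is the 2HG producing partner of a matched IDH1 knockdown line; potency means the concentration at half of the fitted maximal effect; 0% = DMSO-treated cells and -100% = media-only wells without cells; nearly all actives have a fitted effect of over 55% in size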
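750 cells/well, RPMI + 5% FBS; 2 h settle, compound pin-transfer, 48 h at 37 degrees C. CellTiter-Glo 10 min RT, luminescence. Normalized to DMSO and media-only wells.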
HT1080 IDH1KD tx – HT-1080 IDH1 knockdown cell toxicity (counter line); HT-1080 IDH1 knockdown viability, ATP luminescence, 48 h; Potency, µM (titrated, usually from 46.1 µM), without a hit: top-dose activity, negative = toxicity, most hits filed as cytotoxic; 360,000 tested, 2% active; AID 686971;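 further: potency means the concentration at half of the fitted maximal effect; 0% = DMSO wells and -100% = cell-free medium wells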
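Luminescent ATP read-out (CellTiter-Glo, 10 min at room temperature) after 48 h compound exposure at 37 °C gave viability of IDH1-knockdown HT-1080 cells. Activity was normalised to DMSO and cell-free wells, then fitted as concentration-response curves.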
DT40 TDP1 no CPT – qHTS for Inhibitors of human tyrosyl-DNA phosphodiesterase 1 (TDP1): qHTS in cells in absence of CPT. Potency, µM (top dose mostly 46.2 µM), without a hit: at the highest dose activity change, negative = growth inhibition, usual class: inhibitors. AID 686978, 2013. 420,000 tested, 15% active. DT40 Tdp1-/- hTDP1 cells, no CPT, ATP luminescence, 48 h; further: potency means the concentration at half of the fitted maximal effect; nearly all actives have a fitted effect of over 55% in size
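Growth kinetics read by CellTiter-Glo luminescence after ≥48 hr at 37 °C. Cells: DT40 Tdp1-/- stably carrying human TDP1, 400 per well, compound exposure in the absence of CPT (DMSO vehicle).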
* hit, by the source's call; ? = inconclusive; nt = no result given; [ ] = dose if it differs, or a comment. The list is not random: actives were taken first. Their share in the collection is about 19%. Unless noted, the call rests on the fitted dose curve; in most records, active means well fitted curve in the direction sought with a large enough effect; inconclusive means small, poorly fitted or top-dose-only effect, or another doubt; inactive means no such curve, though single readings can be large; an effect the other way counts as inactive or inconclusive. Unless noted, on the % scale 0 is the no-effect control and ±100 the full control effect.

SMILES	DT40 TDP1 CPT	IL1B secr inh	HT1080-NT tox	HT1080 IDH1KD tx	DT40 TDP1 no CPT
O=c1oc2ccccc2cc1-c1csc(Nc2nc3c(F)cccc3s2)n1	14.6µM*	16.0	-9.8%	?	16.4µM*
Cc1c(-c2ccccc2)oc2c(C(=O)OCC(=O)Nc3ccc(C(N)=O)cc3)cccc2c1=O	?	1.1	6.5%	9.6%	?
CNCc1ccccc1Sc1cccc(O)c1	0.2%	?	-1.2%	-1.2%	?
CC(C)C[C@H](NC(=O)OC(C)(C)C)C(=O)N1CCC(C(=O)N[C@@H](Cc2c[nH]c3ccccc23)C(=O)O)CC1	-3.9%	35.0	9.6%	1.6%	11.1%
CC1(C)S[C@@H]2[C@H](NC(=O)C(C(=O)O)c3ccsc3)C(=O)N2[C@H]1C(=O)O (some centres undefined)	4.1%	nt	nt	nt	-11.2%
COCc1nnc(NC(=O)c2ccc(S(=O)(=O)N(C)c3ccccc3)cc2)o1	16.4µM*	-2.5	-7.6%	-26.9%	?
Cc1ccc(C)c(SCC(=O)Nc2cc(S(=O)(=O)N3CCOCC3)ccc2C)c1	?	?	1.1%	-0.3%	?
COc1ccc(OC)c(NS(=O)(=O)c2ccc(NC(C)=O)cc2)c1	-24.8%	31.3	-11.7%	-27.3%	?
O=C(CSc1nnc(SCc2ccccc2)s1)NNC(=S)Nc1ccccc1	-7.0%	10.8	6.2%	-0.4%	?
COc1ccc(OC)c(S(=O)(=O)NCC(c2ccco2)N2CCc3ccccc32)c1 (centres undefined)	?	-0.7	-4.8%	-12.7%	?
COc1ccc(NC(=S)N(Cc2ccc(N(C)C)cc2)Cc2ccco2)cc1	1.9%	-76.2*	-14.1%	-7.2%	?
CCOC(=O)N1CCC(Nc2c([N+](=O)[O-])cc(C(=O)O)cc2[N+](=O)[O-])CC1	-0.7%	18.3	2.5%	8.1%	-2.4%
COc1cc2c(cc1OC)C(C)N(C(=O)c1c(C)noc1C)CC2 (centres undefined)	?	3.8	-24.7%	?	13µM*
CC(=O)Nc1cccc(-c2ccnc3c2CC(C)(C(=O)Nc2cccc(Oc4ccccc4)c2)O3)c1 (centres undefined)	16.4µM*	-19.5	?	?	20.6µM*
Cc1cccc(C)c1NC(=O)COc1ccc2c(C)c(Cc3ccccc3)c(=O)oc2c1C	16.4µM*	27.2	5.3%	6.6%	?
O=C(NCCC(=O)N1CCN(Cc2c(F)cccc2Cl)CC1)c1ccc(Cl)cc1	?	-4.0	-7.3%	-10.8%	?
C[C@@H](CCc1ccc(O)cc1)NCCc1ccc(O)c(O)c1	5.96µM*	nt	nt	nt	10.6µM*
CC(C)(CN1CCC(Cc2ccccc2)CC1)NS(=O)(=O)c1ccccc1	20.6µM*	?	-2.9%	-1.7%	?
CCc1ccc(C(O)c2ncc(-c3ccccc3OC)[nH]2)cc1 (centres undefined)	23.1µM*	33.4	0.1%	-11.4%	18.4µM*
CC1CC(C)CN(C(=O)COC(=O)CNS(=O)(=O)/C=C/c2ccccc2)C1 (centres undefined)	-2.1%	-12.8	-2.1%	0.4%	-4.6%
COc1cc2c(cc1OC)C(C)N(C(=O)c1cc(C)on1)CC2 (centres undefined)	0.82µM*	36.1	?	1.46µM*	1.03µM*
